High-throughput results: PubChem BioAssay, several laboratories
Calb FLC – C. albicans growth modulation with fluconazole; C. albicans CaCi-2 (fluconazole-resistant clinical isolate) + fluconazole, Alamar Blue growth, 48 h; growth inhibition, % (concentration not given with the values); hit rate 0.57% among 300,000;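 active = growth inhibition above about 58% in most replicates, limit read from the data, passing the limit was not always enough; inconclusive = exactly half the replicates above a set limit; inactive = most replicates below a set limit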;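 also: all wells also contain fluconazole at 8 µg/ml as a sub-toxic cotreatment; 0% = median of DMSO wells and 100% = median of geldanamycin control wells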
E coli growth-1 – E. coli growth inhibition; hit rate 0.21% among 330,000; Escherichia coli growth, OD600, 23 h; hits give low values; OD600 absorbance (no concentration beside the values);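 active = OD600 absorbance below the run mean of sample wells minus 3.6 SD, in any replicate, cut at about 0.56 in these data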
E coli growth-2 – reduces bacterial viability in AddAB counter-screen; inhibition, % at 11.9 µM; AID 449728; E. coli V3065 growth, OD600 absorbance, 18 h; hit rate 0.27% among 330,000;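 active = inhibition above the campaign's mean inhibition across all tested compounds plus 3 SD, cut at about 9.9% in these data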;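 also: uninfected addAB+ strain grown without phage in ampicillin broth; 0% = DMSO wells and 100% = ciprofloxacin 0.95 µg/ml wells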
AddAB inh – less growth of phage-infected E. coli with AddAB; E. coli expressing H. pylori AddAB, absorbance growth; inhibition, % at 11.9 µM; hit rate 0.29% among 330,000; AID 435030; in the data active = inhibition above about 12%;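 also: 0% = vehicle wells of infected cells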
Tat transport – inhibitors of E. coli Tat protein transport. E. coli MC4100 TorA-mCherry Tat export, fluorescence. inhibition, % at 10 µM. hit rate 0.036% among 340,000;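 active = mean replicate inhibition at least 50% and at least half of replicates individually reaching 50%; inconclusive = only one of the two criteria met; inactive = neither criterion met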;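 also: exported cargo escapes ClpAP degradation while cytoplasmic cargo is degraded and loses fluorescence; 0% = median of neutral control wells and 100% = median of NaSCN control wells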
phage Ecoli inh – E. coli growth loss with phage present. hit rate 0.26% among 360,000. inhibition, % at 11.9 µM. growth absorbance. AID 651602; in the data active = inhibition above about 11%
AddAB conf – growth loss of T4-infected E. coli expressing H. pylori AddAB, confirmed | shares compounds with AddAB inh | E. coli V3065 expressing H. pylori AddAB, T4 phage, OD; T4 phage with gene 2 nonsense mutations | inhibition, % at 11.9 µM | hit rate 64% among 880 | AID 488942;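 active = mean inhibition above a set limit taken from the earlier primary screen, cut at about 13% in these data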;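 also: higher means less bacterial growth since AddAB block lets phage replicate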
RecBCD counter – counter-screen: growth loss of RecBCD+ E. coli with mutant T4 phage | shares compounds with AddAB inh | E. coli V66 + mutant T4 phage, OD growth | inhibition, % at 11.9 µM | hit rate 73% among 880;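 active = mean inhibition above the mean of solvent-only control wells plus 3 SD, cut at about 4% in these data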;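 also: optical density read after an 18 h incubation at 37 °C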
Bact viability – counter-screen for AddAB inhibitors: inhibitors of bacterial viability; shares compounds with AddAB inh; absorbance (AddAB counterscreen); inhibition, % at 11.9 µM; hit rate 35% among 880; AID 488956; in the data active = inhibition above about 25%
The depositor's hits bear a star; ? = inconclusive; . = no result shown. Rows were chosen to be rich in hits. Some 0.9% of all compounds tested hit in one or more screens of this group.

SMILES | Calb FLC | E coli growth-1 | E coli growth-2 | AddAB inh | Tat transport | phage Ecoli inh | AddAB conf | RecBCD counter | Bact viability
CCC(C)(C)c1ccc(OCCCC[n+]2ccccc2)c(C(C)(C)CC)c1 | . | 0.584 | -1.4 | -1.1 | 22.0 | 6.9 | . | . | .
C(=Cc1ccccc1)C=NNc1nc(N2CCOCC2)nc(N2CCOCC2)n1 | . | 0.681 | . | . | . | . | . | . | .
Cc1cc2ccccn2c1C(=O)c1ccc([N+](=O)[O-])o1 | ? | 0.693 | 19.6* | 39.9* | 11.8 | 11.9* | 94.5* | 8.4* | 40.1*
Cc1ccc(C2=NS(=O)(=O)N(C)C(C(=O)NCc3ccco3)=C2)cc1 | -1.8 | 0.722 | 5.6 | 25.6* | -9.6 | 3.3 | -2.4 | 1.0 | -1.5
CN1CCCCCC1=Nc1ccc([N+](=O)[O-])cc1 | -3.3 | 0.673 | 1.3 | 3.0 | -3.3 | 3.9 | . | . | .
Cc1ccc(NC(=O)c2ccc([N+](=O)[O-])o2)cc1C | 116.7* | 0.471* | 30.5* | 26.7* | -17.9 | 9.6 | 97.6* | 10.9* | 31.3*
C#CCOCCOCCOCCNc1nc(N2CCN(C(=O)CCCCCCCCCCNC(=O)C(CCCCN)n3cc(CCO)nn3)CC2)nc(N2CCN(C(=O)CCCCCCCCCCNC(=O)C(C(C)O)n3cc(C)nn3)CC2)n1 (stereo not drawn) | . | 0.603 | . | . | . | . | . | . | .
C=CCSc1nc2sc(C)c(C)c2c(=O)[nH]1 | -5.6 | 0.707 | 7.6 | 16.9* | -5.5 | 2.1 | -2.2 | 1.2 | -2.2
Cc1cccc(N2C(=O)N3C4c5ccccc5OCC4C(c4ccccc4)[C@@]3(C)C2=O)c1 (stereo partly drawn) | . | 0.693 | . | . | . | . | . | . | .
COc1ccc(/C=N/Nc2ncnc(Cl)c2N)cc1OC | -1.6 | . | -0.1 | 1.1 | -1.0 | 3.3 | . | . | .
Cc1ccc(-c2c(NC(=O)c3ccco3)oc3ccccc3c2=O)cc1 | 56.4 | 0.626 | 39.5* | 93.5* | -3.4 | -0.7 | -0.8 | 0.2 | -2.3
Oc1ccc(COCc2ccccc2)c2cccnc12 | 1.2 | 0.72 | 5.2 | 6.9 | 0.8 | 6.4 | . | . | .
CCCNC(=O)c1ccc2c(=O)c(O)c(-c3ccc(OC)cc3)[nH]c2c1 | 81.6* | 0.726 | 16.4* | 18.1* | -4.5 | . | 10.9 | 12.7* | 13.9
CCN1C(=C2SC(=S)NC2=O)Sc2ccccc21 | . | 0.715 | . | . | . | . | . | . | .
COc1c(N2CCNC(C)C2)c(F)cc2c(=O)c(C(=O)O)cn(C3CC3)c12 (stereo not drawn) | . | 0.061* | 102.4* | 99.8* | . | . | 100.9* | 101.1* | 102.5*
CCCC(=O)NCCCCNC(=O)CCC | -3.9 | 0.696 | -3.0 | -2.4 | -3.6 | 2.1 | . | . | .
O=C(N/N=C\c1cccc(Cl)c1)c1ccc(Cn2cc(Br)c([N+](=O)[O-])n2)o1 | -13.6 | . | 25.6* | 28.7* | 2.0 | 8.3 | 28.6* | 4.2* | 22.5
O=C(NCC1CCCO1)C(c1cccs1)N(Cc1cccs1)C(=O)Cn1nnc(-c2cccs2)n1 (stereo not drawn) | . | 0.726 | 0.0 | 1.6 | -4.3 | 0.9 | . | . | .
CCCNC(=O)c1ccc2c(=O)c(O)c(-c3ccsc3)[nH]c2c1 | 70.7 | . | 17.8* | 17.8* | -11.0 | . | 12.6* | 12.4* | 10.9
O=C(Nc1cccc(NC(=O)c2ccccc2Cl)c1)c1ccc([N+](=O)[O-])o1 | 79.5* | . | 10.7* | 13.5* | -23.7 | 9.2 | 83.8* | 5.5* | 21.2
O=C(Nc1ccc2[nH]c(=O)[nH]c2c1)c1ccc([N+](=O)[O-])o1 | . | 0.644 | 19.3* | 18.2* | -9.9 | 7.3 | 57.1* | 9.0* | 23.6
O=C(c1ccccc1)c1c2c(cc3sc4ccccc4[n+]13)-c1cccc3cccc-2c13 | . | 0.48* | 5.5 | 16.4* | 7.3 | 7.2 | 89.3* | 0.9 | 19.3
CN(C)c1ccc(C=NNC(=S)NCc2ccco2)cc1 | . | 0.721 | . | . | . | . | . | . | .
Nc1c(S(=O)(=O)c2cccc(Cl)c2)c2nc3ccccc3nc2n1/N=C/c1ccc(O)c(O)c1 | 85.3* | . | 12.7* | 14.9* | . | . | 13.0* | 13.4* | 14.1
